Most compounds without a hit are left out; they make up all but 2% or so of the library.
Abeta rescue = A-beta toxicity reversal in yeast | yeast expressing A-beta42, growth rescue, OD600, 48 h; response scale: 0% DMSO, 100% iron-clioquinol control | Potency, µM (series often up to 46.1 µM), hits mostly activators | hit rate 0.063% among 410,000 | AID 1347071; also: nearly all actives have a fitted effect of over 55% in size
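Yeast growth medium received pinned compounds, then yeast cells expressing toxic A-beta were added; plates incubated at 30 C for 48 hr. Growth read as absorbance at 600 nm, normalized to DMSO and equimolar FeCl3 plus clioquinol controls.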
S-ASM inh = blocks human secretory acid sphingomyelinase. P17405. placental ASM, HMU-PC fluorogenic substrate, 60 min. Potency, µM (top dose mostly 57.5 µM), without a hit: at the highest dose activity change, negative = inhibition, hits mostly inhibitors. hit rate 0.006% among 340,000. AID 504937
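Human placenta-derived ASM enzyme was preincubated with compound for 10 minutes at room temperature, then given fluorogenic substrate HMU-PC0 (9 uM final) for 60 minutes at 37 °C; a pH 10 stop preceded fluorescence reading at Ex 386/Em 447 nm.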
aSyn rescue = inhibitors of alpha-synuclein toxicity in yeast. Yeast expressing alpha-synuclein, growth rescue, BacTiter-Glo, 24 h. AID 652106. hit rate 0.14% among 370,000. Potency, µM (titrated, usually from 46.1 µM), without a hit: at the top dose growth rescue (activation), actives largely listed as activators; also: % of control where 0% means no effect; nearly all actives have a fitted effect of over 65% in size
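Screening used galactose-induced yeast with toxic alpha-synuclein levels, exposed to compound for 24 hr at 30 deg C. Cell growth, read with BacTiter-Glo luminescence, gave the measured signal.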
TDP43 rescue = inhibitors of TDP-43 toxicity in yeast | TDP-43 expressing yeast growth rescue, BacTiter-Glo, 24 h | Potency, µM (doses to about 46.1 µM), without a hit: at the highest dose growth rescue (activation), actives largely listed as activators | hit rate 1.8% among 410,000 | AID 652104; also: % of control where 0% means no effect; nearly all actives have a fitted effect of over 50% in size
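Growth rescue of TDP-43-toxic yeast measured as ATP luminescence (BacTiter-Glo). Cells grown to mid-log in raffinose, induced in galactose at OD600=0.02, exposed to compound 24 hr at 30 deg C.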
Rango-impB inh = prevents formation of the Rango-importin beta complex | Rango CFP/YFP FRET sensor + importin beta, 45 min | hit rate 0.031% among 340,000 | Q14974 | AID 540263 | Potency, µM (doses to about 92.2 µM), for inactives: at the highest dose inhibition of complex formation; calls by dose curve;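 also: 0% = DMSO wells and 100% = buffer wells lacking importin beta; nearly all actives have a fitted effect of over 15% in size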
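Inhibition scored from the CFP 486 nm/YFP 530 nm FRET ratio 45 min after adding 0.125 microM importin beta to 50 nM Rango biosensor preincubated 5 min with compound (room temperature, PBS with DTT, Tween-20, BSA). No-importin wells as positive control.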
Rango dissoc inh = inhibition of RanGTP-driven Rango-importin beta dissociation; O95149+P62826; Biochemical FRET Rango-importin beta, RanGTP-induced dissociation; Potency, µM (titrated, usually from 46.1 µM), inactives show at the top dose activity change, negative = inhibition; hit rate 0.071% among 340,000; AID 540253; calls by dose curve; also: % of control where 0% means no effect; nearly all actives have a fitted effect of over 45% in size
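Rango/importin beta premix (0.1/0.25 uM final), PBS + 1 mM DTT + 0.02% Tween-20 + 0.1% BSA; cpd 5 min RT; FRET pre-read; + RanGTP-RCC1 (0.6 uM Ran, 2 mM GTP, 0.2 uM RCC1); 45 min RT; FRET post-read, ex 430, em 486/530 nm.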
The depositor's hits bear a star; i = inactive; u = inconclusive; x = no result given; [ ] = remark or other dose. Unless noted, calls follow the shape of the dose curve; as a rule, active = well fitted curve in the direction sought with a large enough effect; inconclusive = small, poorly fitted or top-dose-only effect, or another doubt; inactive = no such curve, though single readings can be large; an effect the other way counts as inactive or inconclusive. Potency is read from the fitted curve at half-maximal effect.

SMILES	Abeta rescue	S-ASM inh	aSyn rescue	TDP43 rescue	Rango-impB inh	Rango dissoc inh
Cc1nc(-c2ccccc2)sc1-c1ccnn1C	i	69.6%	-0.4%	16.3%	-0.4%	8.4%
c1ccc(C(Cc2nc(-c3ccncc3)no2)c2ccccc2)cc1	i	1.1%	0.7%	35.5µM*	0.6%	6.7%
COc1cc(OCc2ccccc2)c2c(CCC(=O)O)cc(=O)oc2c1	i	36.7%	6.6%	23.0%	-0.3%	1.5%
COc1ccc(C2CC(=O)N(Cc3ccc(F)cc3)c3ccccc3S2)cc1 (stereo not given)	i	x	11.4%	15.8µM*	x	x
COc1ccc(C2=CC(=O)C[C@H](c3ccc(Cl)cc3)C2)cc1	i	-16.2%	1.7%	u	-1.7%	12.8%
CCCCc1ccc(Nc2ncnc3nc[nH]c23)cc1	i	-7.4%	0.8%	15.8µM*	2.1%	18.0%
CCCCS(=O)(=O)c1oc(-c2ccc(F)cc2)nc1S(=O)(=O)c1ccccc1	i	x	x	14.1µM*	x	x
COc1ccc2sc(N(Cc3cccnc3)C(=O)c3cccs3)nc2c1	i	x	x	18.0%	x	x
COc1ccc(-c2cn(-c3ccc(C)cc3)c(S(=O)(=O)CC(=O)Nc3ccccc3)n2)cc1	i	x	x	u	x	x
CCc1ccc2oc(-c3cc(NC(=O)c4cccs4)ccc3Cl)nc2c1	i	x	-7.6%	17.8µM*	x	x
CCN(CC)CCCNC(=O)Cn1c(-c2cccs2)cc2cc(Cl)ccc21	i	x	x	0.5%	x	x
O=S(=O)(Nc1cc(Br)cc2cccnc12)c1cccc2ccccc12	x	x	25.1µM*	x	x	x
COc1ccc(-c2nc(CCNS(=O)(=O)c3ccc4c(c3)OCCO4)cs2)cc1	i	-1.8%	-16.1%	12.6µM*	-2.9%	10.3%
COc1ccc(N=Cc2nc(-c3ccco3)oc2O)cc1	i	20.9%	-7.4%	7.08µM*	u	u
COc1ccc(C(=O)/C=C/Nc2ccc([N+](=O)[O-])cc2C)c(OC)c1	i	-1.8%	-8.4%	-15.7%	u	u
CCOc1cccc2sc(N3CCN(C(=O)C(C)(C)C)CC3)nc12	i	x	x	11.2µM*	x	x
CCC1CN(C(=O)N2CCC(C(=O)N3CCN(c4cc(C)ccc4C)CC3)CC2)c2ccccc2O1 (stereo not given)	i	x	x	22.4µM*	x	x
CC(C)(C)C1=NN=C2c3ccccc3C(=O)C21 (stereo not given)	i	-9.4%	-15.5%	15.8µM*	-0.4%	13.5%
COc1ccc(OC)c(-c2cc(C(=O)Nc3cccc(Cl)c3C)no2)c1	i	x	x	27.7%	x	x
CCn1cc(C(=O)Nc2ccc(C(C)C)cc2)c2cc(OC)c(OC)cc2c1=O	i	x	x	13.8%	x	x
CN1CCN(C(CNC(=O)c2c(F)cccc2F)c2ccc3c(c2)OCO3)CC1 (stereo not given)	i	x	x	10.7%	x	x
c1cncc(-c2nc(-c3cccs3)cs2)c1	i	1.4%	2.4%	9.5%	9.0%	7.8%
CC(=O)c1cccc(-c2ccnc3c2CC(C(=O)Nc2ccc(C(C)C)cc2)O3)c1 (stereo not given)	u	x	11.3%	20µM*	x	x
CCOC(=O)c1cc(S(=O)(=O)NCc2cccc(Cl)c2)[nH]n1	i	x	x	22.6%	x	x
CC(C)CN1C(=O)/C(=C/c2ccco2)NC1=S	i	-2.4%	-7.1%	u	-4.9%	-11.6%
CCOc1ccc(N2C(=O)CC(Sc3n[nH]c(-c4ccccc4)n3)C2=O)cc1 (stereo not given)	i	-3.9%	-53.7%	3.55µM*	0.9%	-9.2%
COC(=O)c1ccsc1NC(=O)CCc1ccccc1	i	-1.4%	0.0%	u	-0.8%	0.2%
O=C(CN1CCN(Cc2ccccc2Cl)CC1)N/N=C/c1ccco1	i	-1.3%	2.4%	-13.7%	-1.3%	-1.4%
Cn1nc(C(=O)NCc2ccc(Cl)cc2)c2c1-c1ccccc1SC2	i	x	x	7.6%	x	x
CC1(C(=O)NS(=O)(=O)c2ccc(Cl)cc2)CCN1C(=O)C1(c2ccc(Cl)cc2)CCC1 (stereo not given)	i	x	-27.6%	20µM*	x	x

Compound activity: PubChem, National Center for Advancing Translational Sciences (NCATS)
